Results taken from PubChem BioAssay (Tox21).
Results filed as inconclusive are left out. Calls of active or inactive are those of the source. Unless noted, the call rests on the fitted dose curve; in most records, active means well fitted curve in the direction sought with a large enough effect in the repeat runs; inconclusive means weak or mixed curves; inactive means no such curve, though single readings can be large; an effect the other way counts as inactive or inconclusive.

Experiments:
[1] = A CellTox Green Cytotoxicity Assay to monitor cytotoxicity in HEK293 cells - 32 hour (AID 1224881); further: nearly all actives have a fitted effect of over 40% in size
Summary of the method: (§1)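 HEK293 cells premixed with CellTox Green dye were seeded at 600 cells/well and left 5 h at 37 C/5% CO2 before pin transfer of 23 nL compound in DMSO. Fluorescence from dye bound to dead-cell DNA was read during 40 h treatment.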

[2] = A CellTox Green Cytotoxicity Assay to monitor cytotoxicity in HepG2 cells - 0 hour (AID 1224882); further: nearly all actives have a fitted effect of over 35% in size
Summary of the method: (§2)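 HepG2 cells were seeded together with the CellTox Green dye at 600 cells/well, left 5 h at 37 C/5% CO2, then given compounds in DMSO. Fluorescence from dye bound to dead-cell DNA was read repeatedly over 40 h of treatment at 37 C.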

[3] = A CellTox Green Cytotoxicity Assay to monitor cytotoxicity in HepG2 cells - 32 hour (AID 1224883); further: nearly all actives have a fitted effect of over 50% in size
Summary of the method: as §2

[4] = A CellTox Green Cytotoxicity Assay to monitor cytotoxicity in HEK293 cells - 8 hour (AID 1224884); further: nearly all actives have a fitted effect of over 35% in size
Summary of the method: as §1

[5] = qHTS RealTime-Glo MT Cell Viability Assay in HepG2 cells - 16 hour (AID 1224885); further: nearly all actives have a fitted effect of over 50% in size
Summary of the method: (§3)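 HepG2 cells (600/well) were dispensed with RealTime-Glo reagents, incubated 5 h at 37 °C, then treated with compounds in DMSO for up to 40 h. Nonlytic NanoLuc luminescence reflecting viable cells was read at each stated time point.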

[6] = qHTS RealTime-Glo MT Cell Viability Assay in HEK293 cells - 24 hour (AID 1224886); further: top concentration of the series differs between compounds; nearly all actives have a fitted effect of over 50% in size
Summary of the method: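 HEK293 cells seeded with NanoLuc/prosubstrate reagent, rested 5 h at 37 C, then dosed and kept at 37 C up to 40 h. Nonlytic real-time luminescence from viable cells read at 0, 8, 16, 24, 32 and 40 h.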

[7] = qHTS RealTime-Glo MT Cell Viability Assay in HEK293 cells - 8 hour (AID 1224887); further: top concentration of the series differs between compounds; nearly all actives have a fitted effect of over 50% in size
Summary of the method: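 HEK293 cells mixed with RealTime-Glo reagents (NanoLuc plus cell-permeant prosubstrate) at 600 cells/well, preincubated 5 h at 37 C/5% CO2, then given 23 nL compound in DMSO. Nonlytic luminescence from viable cells was read at 0, 8, 16, 24, 32 and 40 h.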

[8] = A CellTox Green Cytotoxicity Assay to monitor cytotoxicity in HEK293 cells - 16 hour (AID 1224888); further: nearly all actives have a fitted effect of over 35% in size
Summary of the method: as §1

[9] = qHTS RealTime-Glo MT Cell Viability Assay in HepG2 cells - 0 hour (AID 1224889); further: nearly all actives have a fitted effect of over 50% in size
Summary of the method: as §3

[10] = A CellTox Green Cytotoxicity Assay to monitor cytotoxicity in HepG2 cells - 8 hour (AID 1224890); further: nearly all actives have a fitted effect of over 45% in size
Summary of the method: as §2

[11] = qHTS assay to identify small molecule antagonists of the estrogen receptor alpha (ER-alpha) signaling pathway using the BG1 cell line in the presence of 0.1 nM 17-beta-estradiol - cell viability counter screen (AID 1259241); further: nearly all actives have a fitted effect of over 40% in size
Summary of the method: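 Viability in VM7Luc4E2 cells after 22 hr compound exposure under 0.1 nM 17beta-estradiol stimulation, by CellTiter-Fluor.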

[12] = qHTS assay to identify small molecule antagonists of the androgen receptor (AR) signaling pathway using the MDA cell line in the presence of 0.5 nM R1881 - cell viability counter screen (AID 1259242); further: nearly all actives have a fitted effect of over 45% in size
Summary of the method: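 MDA-kb2 cells (human breast carcinoma, stably carrying MMTV-luciferase reporter) were exposed to compounds with 0.5 nM R1881 (final) for 16 hr at 37C, 0% CO2; viability then read as live-cell protease fluorescence (CellTiter-Fluor, 30 min) in the same wells.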

[13] = biological target: Androgen receptor (Homo sapiens) (UniProt P10275); assay: qHTS assay to identify small molecule antagonists of the androgen receptor (AR) signaling pathway using the MDA cell line in the presence of 0.5 nM R1881 (AID 1259243); further: nearly all actives have a fitted effect of over 50% in size
Summary of the method: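 MDA-kb2 human breast carcinoma cells carrying an MMTV-luciferase reporter (AR- and GR-responsive) were plated, rested 5 hr at 37C, dosed with compounds, then stimulated with 0.5 nM R1881 (final) for 16 hr; luminescence was read after ONE-Glo.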

[14] = qHTS assay to identify small molecule phospholipidosis (PLD) inducers (AID 1259344; active means well fitted curve in the direction sought with a large enough effect; an effect the other way counts as inactive or inconclusive)
Summary of the method: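 HepG2 cells, 900/well, treated with compound plus LipidTOX Red for 24 h at 37 C; amiodarone positive and DMSO negative controls. Fixed with paraformaldehyde/Hoechst, then high-content imaging scored LipidTOX pit count and integrated intensity per well and per cell.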

[15] = qHTS assay to identify small molecule HDAC inhibitors (AID 1259364); further: top concentration of the series differs between compounds; nearly all actives have a fitted effect of over 45% in size
Summary of the method: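 Wild-type HCT-116 cells were plated overnight, exposed to compounds for 2 h at 37 °C, then given HDAC-Glo class I/II luminogenic reagent for 30 min at room temperature before luminescence was read.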

[16] = qHTS assay to identify small molecule HDAC inhibitors - cell viability counter screen (AID 1259365)
Summary of the method: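 Cytotoxicity was gauged in wild-type HCT-116 cells after a brief 2hr treatment with DMSO-dissolved compounds at 37C and 5% CO2, using CellTiter-Glo luminescence developed for 30min at room temperature.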

[17] = qHTS assay to identify small molecule agonists of the sonic hedgehog signaling (Shh) pathway - cell viability counter screen (AID 1259366); further: nearly all actives have a fitted effect of over 50% in size
Summary of the method: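 Stable Gli1-Luc NIH/3T3 clone, 2,000 cells/well. Compound exposure 24hr at 37C. Read-out: CellTiter-Fluor fluorescence.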

[18] = qHTS assay to identify small molecule antagonists of the sonic hedgehog signaling (Shh) pathway - cell viability counter screen (AID 1259367); further: nearly all actives have a fitted effect of over 55% in size
Summary of the method: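 NIH/3T3-derived Gli1-Luc reporter cells, 2,000/well, plated 4 hr before compound addition, then stimulated with conditioned medium for 24 hr at 37C. Viability measured in the same wells by CellTiter-Fluor fluorescence, reagent added at 23 hr for 1 hr.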

[19] = qHTS assay to identify small molecule agonists of the sonic hedgehog signaling (Shh) pathway (AID 1259368; calls by dose curve; further: series mostly up to about 92 µM; nearly all actives have a fitted effect of over 15% in size)
Summary of the method: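 NIH/3T3-derived 3T3Gli1-Luc cells carrying a stably integrated Gli1 response element–firefly luciferase reporter were plated, left 4 hr at 37 C, then given compounds in DMSO for 24 hr. Luminescence was read 30 min after adding luciferase reagent.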

[20] = biological target: Estrogen receptor (Homo sapiens) (UniProt P03372); assay: qHTS assay to identify small molecule antagonists of the estrogen receptor alpha (ER-alpha) signaling pathway using the BG1 cell line in the presence of 0.1 nM 17-beta-estradiol (AID 1259244); further: nearly all actives have a fitted effect of over 50% in size
Summary of the method: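 VM7Luc4E2 cells (endogenous full-length ER-alpha, stable 4xERE-luciferase) were grown 5 days in phenol red-free medium with charcoal-stripped FBS, then exposed 22 h at 37C to compounds plus 0.1 nM (final) 17beta-estradiol; ONE-Glo luminescence read-out.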

Measured: Potency

Chain of Androgen receptor (Homo sapiens) (P10275 whole entry, looked up): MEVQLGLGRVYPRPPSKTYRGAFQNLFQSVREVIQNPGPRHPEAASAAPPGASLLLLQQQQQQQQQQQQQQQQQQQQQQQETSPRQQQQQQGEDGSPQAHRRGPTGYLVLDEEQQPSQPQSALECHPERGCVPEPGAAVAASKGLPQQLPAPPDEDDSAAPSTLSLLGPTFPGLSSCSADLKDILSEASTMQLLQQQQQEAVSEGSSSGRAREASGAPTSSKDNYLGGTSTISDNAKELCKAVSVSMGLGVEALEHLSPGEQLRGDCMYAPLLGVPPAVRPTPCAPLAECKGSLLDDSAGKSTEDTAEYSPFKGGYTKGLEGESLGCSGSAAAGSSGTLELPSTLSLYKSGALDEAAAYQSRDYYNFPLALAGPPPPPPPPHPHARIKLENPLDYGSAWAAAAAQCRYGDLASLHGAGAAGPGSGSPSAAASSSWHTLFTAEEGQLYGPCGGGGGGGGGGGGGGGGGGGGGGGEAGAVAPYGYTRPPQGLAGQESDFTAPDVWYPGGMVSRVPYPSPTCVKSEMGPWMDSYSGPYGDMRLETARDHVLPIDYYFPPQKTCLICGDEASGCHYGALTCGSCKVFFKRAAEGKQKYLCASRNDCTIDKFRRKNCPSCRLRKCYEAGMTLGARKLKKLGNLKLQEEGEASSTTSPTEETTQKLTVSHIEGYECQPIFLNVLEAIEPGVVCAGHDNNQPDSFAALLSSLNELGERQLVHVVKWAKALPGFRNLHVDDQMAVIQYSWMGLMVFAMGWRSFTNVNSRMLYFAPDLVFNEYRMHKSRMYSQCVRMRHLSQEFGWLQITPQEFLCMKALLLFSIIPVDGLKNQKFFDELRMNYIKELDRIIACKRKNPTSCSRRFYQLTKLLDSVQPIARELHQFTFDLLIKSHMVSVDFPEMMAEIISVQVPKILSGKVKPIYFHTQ
Chain of Estrogen receptor (Homo sapiens) (P03372 whole entry, looked up): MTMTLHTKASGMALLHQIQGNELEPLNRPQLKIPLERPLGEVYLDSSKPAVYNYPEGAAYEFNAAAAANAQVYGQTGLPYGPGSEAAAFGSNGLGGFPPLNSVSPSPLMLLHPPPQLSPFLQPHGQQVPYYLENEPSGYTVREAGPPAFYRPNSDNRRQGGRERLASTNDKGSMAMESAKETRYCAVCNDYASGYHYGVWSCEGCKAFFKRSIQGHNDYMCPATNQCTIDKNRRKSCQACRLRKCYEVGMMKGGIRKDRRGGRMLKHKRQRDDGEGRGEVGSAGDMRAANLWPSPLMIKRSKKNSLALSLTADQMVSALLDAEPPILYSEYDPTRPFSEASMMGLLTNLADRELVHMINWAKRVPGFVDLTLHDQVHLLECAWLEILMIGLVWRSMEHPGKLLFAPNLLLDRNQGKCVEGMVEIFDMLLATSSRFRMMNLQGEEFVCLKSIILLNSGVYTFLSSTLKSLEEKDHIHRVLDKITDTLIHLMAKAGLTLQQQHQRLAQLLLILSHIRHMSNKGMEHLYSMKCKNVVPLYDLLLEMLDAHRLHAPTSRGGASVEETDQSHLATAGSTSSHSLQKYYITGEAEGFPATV

C1N2CN3CN1CN(C2)C3
not listed: [20]
inactive: all other assays above

Nc1ccn([C@H]2CC[C@@H](CO)O2)c(=O)n1
not listed: [9] | [12] | [13]
inactive: all other assays above

CCCC(CCC)C(=O)O
not listed: [9] | [12] | [13]
inactive: all other assays above

CCCN(CCC)S(=O)(=O)c1ccc(C(=O)O)cc1
not listed: [9] | [12] | [20]
inactive: all other assays above

CC(=O)OCC(COC(C)=O)OC(C)=O
not listed: [12] | [13] | [20]
inactive: all other assays above

O=c1ccc2ccccc2o1
not listed: [9] | [13]
inactive: all other assays above

Cn1cc[nH]c1=S
not listed: [5] | [13]
inactive: all other assays above
